This note sets out measurements from PubChem BioAssay AID1053197 (The Scripps Research Institute Molecular Screening Center, 2014).

The structures appear in SMILES notation. Among all 370,000 compounds or so, about 2,600 (0.7%) were called active. The sample holds actives, similar compounds and a random draw of the others, so the mix is not that of the screen. A number with no mark means an inactive call.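 Rule for the calls: active = inhibition above a cutoff: mean of compounds within the control limits plus 3 SD of those (cut at about 17% in these data); inactive = the rest.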

In the assay the target is Sialate O-acetylesterase (Homo sapiens) (UniProt Q9HAT2). Put plainly: human SIAE inhibitors, primary screen, biochemical, fluorescence polarization, FP-Rh probe, 1536-well HTS (AID 1053197).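 Note: 0% = plate median of compound wells and 100% = probe without SIAE protein.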 To be noted: SIAE FP-Rh probe binding, at 9.66 µM, stronger effect = higher value. On the technique in general: Polarisation of emitted light reports the rotation of a fluorescent probe.
Sialate O-acetylesterase (Homo sapiens), sequence (Q9HAT2 whole entry, looked up): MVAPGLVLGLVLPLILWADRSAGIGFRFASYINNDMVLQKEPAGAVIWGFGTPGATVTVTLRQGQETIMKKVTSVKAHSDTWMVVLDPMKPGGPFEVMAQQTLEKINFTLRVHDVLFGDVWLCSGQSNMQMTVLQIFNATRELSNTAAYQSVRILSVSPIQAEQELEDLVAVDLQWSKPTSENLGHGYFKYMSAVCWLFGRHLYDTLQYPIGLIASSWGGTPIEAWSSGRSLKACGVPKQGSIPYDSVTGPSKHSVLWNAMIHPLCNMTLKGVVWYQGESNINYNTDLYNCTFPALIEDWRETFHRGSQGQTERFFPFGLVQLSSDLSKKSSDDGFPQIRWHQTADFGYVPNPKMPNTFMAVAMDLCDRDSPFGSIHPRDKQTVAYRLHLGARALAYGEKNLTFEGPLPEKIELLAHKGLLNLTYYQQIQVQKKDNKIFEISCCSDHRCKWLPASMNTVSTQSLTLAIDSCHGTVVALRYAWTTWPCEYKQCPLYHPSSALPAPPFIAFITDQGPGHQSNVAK
For the compound `CCC(=O)Nc1ccc2c(c1)C(=O)N(C)[C@@H]1CC[C@@H](CC(=O)NCCc3ccccc3)O[C@H]1CO2`, the inhibition – broadly, the change of the read-out against control, counted positive when it falls – is 1.28%.

With `Cc1cc2ccccn2c1C(=O)c1cccc(S(=O)(=O)N2CCOCC2)c1`, the inhibition was -6.52%.

For `CCC(=O)Nc1ccc(C(=O)CSc2nnc(CNc3ccc(Cl)cc3)o2)cc1OC`, the inhibition is -0.55%.

Regarding `O=C(O)/C(=C/c1cccnc1)NC(=O)c1ccccc1`, the inhibition is 5.04%.

As for `CCOc1ccc(-n2c(SCC(=O)Nc3cc(C)c(NC(=O)c4ccccc4)cc3OC)nnc2-c2cccs2)cc1`, the inhibition is -1.97%.

For `Clc1ccc(-n2c(COc3ccccc3)nnc2SCc2nc3ccccc3[nH]2)cc1`, the inhibition is -2.83%.

In the case of `CC(C)=CCCC1(C)C=Cc2c(ccc3c2[nH]c2cc(O)c(C)cc23)O1` (centres undefined), the inhibition was 20.8% (active).

`CN(C)S(=O)(=O)c1cccc(C(=O)N/N=C\c2ccco2)c1`: the inhibition was 1.17%.

For `COC(=O)C1CN(CCc2ccccc2)CCS(=O)(=O)N1Cc1ccc(F)cc1` (centres undefined), the inhibition is 4.17%.

In the case of `O=C(NC(=O)c1ccccc1N1CCCCC1)Nc1ccc(Br)cc1`, the inhibition was 2.43%.

In the case of `CNS(=O)(=O)c1ccc(NC(=O)Nc2ccc3c(c2)OCO3)cc1`, the inhibition is -0.18%.

For `COc1cccc(/C=C2\CC3(OC(C)=O)CCCN2C3)c1` (centres undefined), the inhibition is 5.6%.

In the case of `CCCCC(CC)CNC(=O)C(=O)C1C(=O)Nc2ccccc21` (centres undefined), the inhibition was 4.38%.

With `O=C(c1c[nH]c2ccccc12)N1CCC(Oc2cccnc2)CC1`, the inhibition was 7.61%.

On to `CCC(c1ccc(NC(=O)OC(C)(C)C)cc1)c1cc(OC)cc(OC)c1` (centres undefined), for which the inhibition is -2.44%.

Take `O=C(NN=C1CCC(=NNC(=O)c2cccnc2)CC1)c1cccnc1`: the inhibition was 20.1% (active).

Turning to `O=C(NCC1COc2ccccc2O1)c1ccc(NC(=O)c2cc(F)ccc2F)cc1` (centres undefined), the inhibition is -1.61%.

As for `O=C(NCCCc1ccccc1)[C@H](Cc1ccccc1)NC1(C(=O)NCCc2c[nH]c3ccccc23)CCC1`, the inhibition was 4.77%.

As to `COc1ccc(CN2C(=O)N3Cc4cc(OC)ccc4C3CS2(=O)=O)cc1` (centres undefined), the inhibition is -3.42%.

`CC(c1ccc(N)cc1)c1cn(C)c2ccccc12` (centres undefined): the inhibition was 10.7%.

Turning to `CNC(=S)NNC(=O)c1oc2nc(-c3ccccc3)cc(-c3ccco3)c2c1N`, the inhibition is 17.2% (active).

Consider `COc1ccc(Cn2ccc3ccc(-c4ccc5ccn(Cc6ccccc6C)c5c4)cc32)cc1`, for which the inhibition was 1.75%.

As for `Cc1ccc(C(=O)N/C(=C/c2ccc(-c3cccc([N+](=O)[O-])c3)o2)C(=O)NCCCN(C)C)cc1`, the inhibition was 21.2% (active).

Take `O=C(CSc1nnc(COc2ccccc2)n1-c1ccc(Cl)cc1)Nc1ccc2c(c1)OCO2`: the inhibition is -2.77%.
